Inconclusive results are not listed. Where a call stands in place of a potency, no number is given. Calls of active or inactive are those of the source. Calls follow the shape of the dose curve; as a rule, active = well fitted cell-killing curve with a large enough effect; inconclusive = small, poorly fitted or top-dose-only effect; inactive = flat fitted curve, though single readings scatter.
Assay: Cell Viability - LYMP2-025 (AID 976)
Conditions: LYMP2-025 lymphoblastoid cell viability; series mostly up to 92.2 µM
Summary of the method: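 CellTiter-Glo luminescence (cellular ATP) after 24 h compound exposure at 37 C; LYMP2-025 human lymphoblastoid cells, 2500/well, complete medium. Tetraoctylammonium bromide positive control. AC50 by Hill equation fit of qHTS concentration-response.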
In the case of `C=CCn1c(=O)n(CC=C)c(=O)n(CC=C)c1=O`, the Potency is reported as “inactive”. In the case of `Nc1nc(-c2ccccc2)cs1`, the Potency is reported as “inactive”. For `Cc1ccc(C(=O)O)cc1`, the Potency was “inactive”. With `CCC(=O)/C=C/C1C(C)=CCCC1(C)C` (configuration not stated) the Potency was “inactive”. With `O=C(O)c1ccccc1[N+](=O)[O-]` the Potency was “inactive”. In the case of `CN(C)c1cccc(O)c1`, the Potency is reported as “inactive”. For `O=C(O)c1ccc(C(=O)O)cc1`, the Potency was “inactive”. In the case of `NCCCCCCN`, the Potency is reported as “inactive”. In the case of `CC(C)(C)OCC1CO1` (configuration not stated), the Potency is reported as “inactive”. For `Cc1cc(C2(c3cc(C)c(O)cc3C)OS(=O)(=O)c3ccccc32)c(C)cc1O`, the Potency was “inactive”. In the case of `Cc1ccccc1C(=O)O`, the Potency is reported as “inactive”. With `CC(C)(C)OC=O` the Potency was “inactive”. For `COc1cccc(N)c1`, the Potency was “inactive”. With `CCCCC(CC)CO` (configuration not stated) the Potency was “inactive”. For `O=[N+]([O-])c1ccccc1CCO`, the Potency was “inactive”. In the case of `COCCOC(=O)c1ccccc1C(=O)OCCOC`, the Potency is reported as “inactive”. With `O=C(O)c1cccc([N+](=O)[O-])c1` the Potency was “inactive”. With `CCCCCNCCCCC` the Potency was “inactive”. In the case of `CCCCOCCOCCSC#N`, the Potency is reported as “inactive”. In the case of `CC1(N)CCC(C(C)(C)N)CC1` (configuration not stated), the Potency is reported as “inactive”. With `CCCCC(CC)CNCC(CC)CCCC` (configuration not stated) the Potency was “inactive”. In the case of `Nc1nc(CC(=O)O)cs1`, the Potency is reported as “inactive”. For `N#Cc1ccccc1`, the Potency was “inactive”. For `O=[N+]([O-])c1ccc(Cl)cc1Cl`, the Potency was “inactive”. For `C=CCCCCCCC=C`, the Potency was “inactive”. With `CC(O)COC(C)(C)C` (configuration not stated) the Potency was “inactive”. In the case of `CC(C)C(C)C`, the Potency is reported as “inactive”. In the case of `CCN(C(=O)N(CC)c1ccccc1)c1ccccc1`, the Potency is reported as “inactive”. For `O=C(O)c1ccc(CO)o1`, the Potency was “inactive”. With `Cc1ccc(C)o1` the Potency was “inactive”. For `O=CNc1ccccc1`, the Potency was “inactive”. In the case of `NS(=O)(=O)O`, the Potency is reported as “inactive”. With `CC(=O)OCCC(C)C` the Potency was “inactive”. In the case of `Cc1cccc(Br)c1`, the Potency is reported as “inactive”. For `NC(=S)NNC(N)=S`, the Potency was “inactive”. For `Cc1cccc2cccnc12`, the Potency was “inactive”. With `CC(=O)c1ccccn1` the Potency was “inactive”.

Assay: Cell Viability - LYMP2-002 (AID 977); also: potency is read from the fitted curve at half-maximal effect
Conditions: LYMP2-002 lymphoblastoid cell viability, qHTS; series mostly up to 92.2 µM
Summary of the method: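 Human lymphoblastoid cells (2500/well) in complete medium were preincubated 5 hr at 37 C, then exposed to compounds for 24 hr at 37 C. Intracellular ATP was read by CellTiter-Glo luminescence; AC50 came from Hill-equation concentration-response fits.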
With `C=CCn1c(=O)n(CC=C)c(=O)n(CC=C)c1=O` the Potency was “inactive”. For `Nc1nc(-c2ccccc2)cs1`, the Potency was “inactive”. For `CCCCC/C=C/C=C/C=O`, the Potency was 50.1 µM (active). For `Cc1ccc(C(=O)O)cc1`, the Potency was “inactive”. For `CCC(=O)/C=C/C1C(C)=CCCC1(C)C` (configuration not stated), the Potency was “inactive”. In the case of `O=C(O)c1ccccc1[N+](=O)[O-]`, the Potency is reported as “inactive”. In the case of `Nc1cccc(N)c1`, the Potency is reported as “inactive”. With `CN(C)c1cccc(O)c1` the Potency was “inactive”. With `O=C(O)c1ccc(C(=O)O)cc1` the Potency was “inactive”. With `NCCCCCCN` the Potency was “inactive”. In the case of `CC(C)(C)OCC1CO1` (configuration not stated), the Potency is reported as “inactive”. For `Cc1cc(C2(c3cc(C)c(O)cc3C)OS(=O)(=O)c3ccccc32)c(C)cc1O`, the Potency was “inactive”. With `Cc1ccccc1C(=O)O` the Potency was “inactive”. With `CC(C)(C)OC=O` the Potency was “inactive”. In the case of `COc1cccc(N)c1`, the Potency is reported as “inactive”. With `CCCCC(CC)CO` (configuration not stated) the Potency was “inactive”. In the case of `O=[N+]([O-])c1ccccc1CCO`, the Potency is reported as “inactive”. In the case of `COCCOC(=O)c1ccccc1C(=O)OCCOC`, the Potency is reported as “inactive”. For `O=C(O)c1cccc([N+](=O)[O-])c1`, the Potency was “inactive”. With `CCCCCNCCCCC` the Potency was “inactive”. In the case of `CCCCOCCOCCSC#N`, the Potency is reported as “inactive”. In the case of `CC1(N)CCC(C(C)(C)N)CC1` (configuration not stated), the Potency is reported as “inactive”. In the case of `CCCCC(CC)CNCC(CC)CCCC` (configuration not stated), the Potency is reported as “inactive”. With `Nc1nc(CC(=O)O)cs1` the Potency was “inactive”. In the case of `N#Cc1ccccc1`, the Potency is reported as “inactive”. For `O=[N+]([O-])c1ccc(Cl)cc1Cl`, the Potency was “inactive”. With `C=CCCCCCCC=C` the Potency was “inactive”. For `CC(O)COC(C)(C)C` (configuration not stated), the Potency was “inactive”. For `CC(C)C(C)C`, the Potency was “inactive”. In the case of `CCN(C(=O)N(CC)c1ccccc1)c1ccccc1`, the Potency is reported as “inactive”. In the case of `O=C(O)c1ccc(CO)o1`, the Potency is reported as “inactive”. With `Cc1ccc(C)o1` the Potency was “inactive”. With `O=CNc1ccccc1` the Potency was “inactive”. For `NS(=O)(=O)O`, the Potency was “inactive”. In the case of `CC(=O)OCCC(C)C`, the Potency is reported as “inactive”. With `Cc1cccc(Br)c1` the Potency was “inactive”. In the case of `NC(=S)NNC(N)=S`, the Potency is reported as “inactive”. With `Cc1cccc2cccnc12` the Potency was “inactive”. With `CC(=O)c1ccccn1` the Potency was “inactive”. In the case of `CC1=C(/C=C/C(C)=C/C=C/C(C)=C\C=O)C(C)(C)CCC1`, the Potency is reported as 50.1 µM (active).

Reference: PubChem BioAssay (NCATS)
